# Screening data from PubChem BioAssay.
# An excerpt weighted towards active compounds, which were near 1.9% of everything screened.
# aSyn rescue = alpha-synuclein toxicity inhibition in yeast | 370,000 compounds, 0.14% hits | Yeast expressing alpha-synuclein, growth rescue, BacTiter-Glo, 24 h | Potency, µM (series often up to 46.1 µM), without a hit: top-dose growth rescue (activation), usual class: activators; also: potency is read from the fitted curve at half-maximal effect; % of control where 0% means no effect; nearly all actives have a fitted effect of over 65% in size
#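 Rescue of yeast growth: cells expressing toxic alpha-synuclein, induced in galactose at OD600 0.02, incubated with compound 24 h at 30 C. ATP luminescence quantified growth; inhibitors of toxicity appear as activators.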
# PTHR1 agonist = PTHR1 (human) receptor agonism. HEK293 GP2 PTHR1 cells, GloSensor cAMP luminescence, 1 h. 410,000 compounds, 0.075% hits. Potency, µM (top dose mostly 115 µM), for inactives: at the highest dose activation, hits mostly activators. Q03431; also: potency is read from the fitted curve at half-maximal effect; nearly all actives have a fitted effect of over 55% in size
# Target sequence (Q03431 whole entry, looked up): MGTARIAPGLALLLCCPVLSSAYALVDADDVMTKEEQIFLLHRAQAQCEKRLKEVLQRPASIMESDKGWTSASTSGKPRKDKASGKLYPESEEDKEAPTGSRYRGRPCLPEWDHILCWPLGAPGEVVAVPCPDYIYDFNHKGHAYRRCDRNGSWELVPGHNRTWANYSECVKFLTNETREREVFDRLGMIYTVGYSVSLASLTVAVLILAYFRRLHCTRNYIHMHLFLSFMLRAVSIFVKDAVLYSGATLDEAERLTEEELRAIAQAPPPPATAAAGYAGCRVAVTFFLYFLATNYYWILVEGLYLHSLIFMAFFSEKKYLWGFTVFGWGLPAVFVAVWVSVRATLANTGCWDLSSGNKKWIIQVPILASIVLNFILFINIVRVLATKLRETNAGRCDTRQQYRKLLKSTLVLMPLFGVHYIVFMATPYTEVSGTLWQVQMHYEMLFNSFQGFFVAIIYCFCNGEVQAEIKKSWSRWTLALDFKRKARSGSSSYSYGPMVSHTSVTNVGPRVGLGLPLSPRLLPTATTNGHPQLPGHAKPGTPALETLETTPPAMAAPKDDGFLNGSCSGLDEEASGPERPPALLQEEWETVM
#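 HEK-293-derived GP2 cells expressing PTHR1 and a GloSensor cAMP reporter, 3,000/well, plated overnight, given luciferin plus IBMX (each 0.5 mM as added) for 1 h at 37 °C, then compound for 1 h at 37 °C. Luminescence was read after 15 min at room temperature.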
# LDHA inh = blocks human lactate dehydrogenase A; P00338; purified LDHA, NADH/diaphorase-resazurin fluorescence; hits give low values; activity change, % (values are at about 110 or 230 µM); 480,000 compounds, 0.15% hits; AID 1347041; in the data active = activity change below about -30%; inconclusive = mostly about -25% to -30%;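 also: plate controls were DMSO wells for no effect and wells without enzyme for full effect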
#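 LDH5 2 nM; NADH 0.06 mM, pyruvate 0.2 mM; 200 mM Tris pH 7.4, EDTA, Tween-20; 5 min RT. Detection: diaphorase 0.133 mg/mL + resazurin 37 µM, fluorescence ex540/em590 at 0 and 20 min; normalized to enzyme-free and DMSO wells.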
# TDP-43 yeast inh = TDP-43 toxicity inhibition in yeast. AID 652104. 410,000 compounds, 1.8% hits. Potency, µM (top dose mostly 46.1 µM), for inactives: at the top dose growth rescue (activation), most hits filed as activators. TDP-43 expressing yeast growth rescue, BacTiter-Glo, 24 h; also: potency is read from the fitted curve at half-maximal effect; % of control where 0% means no effect; nearly all actives have a fitted effect of over 50% in size
#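 Readout is BacTiter-Glo luminescence of cell growth, so inhibitors register as activators. TDP-43-expressing yeast at OD600=0.02 in galactose medium, after raffinose pregrowth to mid-log, were incubated with compound for 24 hr at 30 deg C.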
# FUS suppressor = suppressors of FUS proteinopathy in yeast. 390,000 compounds, 0.24% hits. AID 1347120. S. cerevisiae FUS-expressing, growth rescue, OD600, 24 h. Potency, µM (series often up to 76.6 µM), actives largely listed as activators;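 also: potency is read from the fitted curve at half-maximal effect; plate controls were DMSO vehicle for no effect and reference control for full effect; nearly all actives have a fitted effect of over 55% in size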
#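 Galactose (2%) drives FUS expression in yeast precultured in raffinose; seeding density OD 0.005. Test compounds incubated 24hr at 30C and 99% humidity before absorbance at 600 nm was measured.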
# Abeta yeast res = restores growth of yeast expressing A-beta42 peptide; Potency, µM (top dose mostly 46.1 µM), hits mostly activators; AID 1347071; yeast expressing A-beta42, growth rescue, OD600, 48 h; response scale: 0% DMSO, 100% iron-clioquinol control; 410,000 compounds, 0.063% hits; also: potency is read from the fitted curve at half-maximal effect; nearly all actives have a fitted effect of over 55% in size
#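 Growth rescue measured by 600 nm absorbance after 48 h yeast culture at 30 C with compound. Values normalized between DMSO and an equimolar ferric chloride plus clioquinol control.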
# Active calls of the source: *; i = inactive; ? = inconclusive; . = no result given; [ ] = another dose, or the depositor's remark. Unless noted, calls follow the shape of the dose curve; as a rule, active = well fitted curve in the direction sought with a large enough effect; inconclusive = small, poorly fitted or top-dose-only effect, or another doubt; inactive = no such curve, though single readings can be large; an effect the other way counts as inactive or inconclusive.
SMILES,aSyn rescue,PTHR1 agonist,LDHA inh,TDP-43 yeast inh,FUS suppressor,Abeta yeast res
CC(=O)c1ccc(Sc2ccccc2N)c([N+](=O)[O-])c1,-6.2%,-15.5%,-4.2,?,i,i
COc1ccc(CC(=O)NCCc2sc(-c3cccc(F)c3)nc2C)cc1,.,-93.9%,-0.7,11.2µM*,i,i
Cc1ccc(F)cc1-c1nc(NCC2CC2)nc2ccsc12,-1.7%,-41.0%,-5.1,20µM*,i,i
Clc1ccc(Cl)c2sc(N3CCCC3)nc12,19.3%,i,-0.6,7.08µM*,i,i
Cc1ccc2nc3ccc(N4CCCCCCC4)nn3c(=O)c2c1,-10.1%,-65.2%,-0.2,22.4µM*,i,i
CNc1nnc(C(F)(F)F)s1,3.3%,i,-5.6,6.7%,i,i
CC(C)c1ccc([C@@H]2O[C@H](CCc3ccccc3)Cc3[nH][nH]c(=O)c32)cc1,1.5%,-23.5%,-1.1,15.8µM*,?,i
CCOc1nc(C)ccc1-c1noc(-c2ccccn2)n1,-0.4%,-2.0%[57.5 µM],-3.4,-2.2%,i,i
COc1ccc2nc(-c3ccccc3)cc(C(=O)OCC(=O)N3CC(C)OC(C)C3)c2c1 (stereo not given),3.2%,-12.0%,1.1,22.4µM*,?,i
CN1/C(=C/C(=O)COC(=O)C2COc3ccccc3O2)C(C)(C)c2ccccc21 (stereo not given),1.6%,i,-0.8,31.6µM*,i,i
CCn1c(SC(C)C(=O)Nc2nccs2)nnc1-c1ccco1 (stereo not given),.,.,-16.9,.,.,.
COc1ccc(NC(=O)CN2CCN(Cc3ccc4c(c3)OCO4)CC2)cc1OC,-8.5%,i,-36.6*,2.6%,i,i
CC1CCN(CC(=O)N2CCN(S(=O)(=O)c3ccccc3F)CC2)CC1,.,.,-4.9,.,.,.
COc1ncccc1CNC(=O)Nc1nnc(C2CC2)s1,.,.,-0.9,.,.,.
COc1ccc([C@H]2Cc3cccc(O)c3C(=O)O2)cc1O,7.7%,-44.5%,1.3,11.2µM*,i,i
COc1ccc(C(O)c2nc(-c3cc4ccccc4o3)cs2)cc1 (stereo not given),?,-38.2%,-10.6,23.9%,i,i
CN(c1ccccc1)c1cc(Br)nc(Br)c1,0.4%,-23.0%,-6.5,14.1µM*,i,i
COc1ccc2c(c1)OC[C@H]1[C@H]2N2C(=O)c3cc(F)ccc3NC(=O)[C@@]2(C)[C@H]1c1ccccc1,7.7%,-39.7%,0.9,20µM*,i,i
Oc1ccccc1N=N/C(=N/Nc1ccccc1O)c1ccccc1,-1.6%,i,-0.4,24.3%,i,i
CCCC12CN3CC(C)(CN(C1)C31CCCCC1)C2=O,0.0%,23.9%[57.5 µM],-5.4,11.8%,i,i
COc1ccc(CN2CCN(Cc3ccncc3)CC2)c(OC)c1,.,.,9.1,.,.,.
Cc1ccc(-n2c(SCc3nc(-c4ccccc4C)no3)nnc2-c2ccncc2)cc1C,.,-20.0%,1.3,31.6µM*,i,i
CCCN(CC(=O)Nc1cccc(S(N)(=O)=O)c1)CC(=O)Nc1ccc(F)c(F)c1F,3.4%,i,-4.4,7.2%,i,i
COc1ccc(-c2ccc3[nH]c4c(c3c2)CCN2C(=O)[C@@H]([C@H](C)O)[C@@H](N(C)C(=O)Nc3ccc(F)cc3)C[C@@H]42)cc1,0.4%,-14.1%,-30.8*,0.0%,?,i
NC(=O)NC(=O)CSc1ncnc2ccccc12,.,.,4.2,.,.,.
SMILES,aSyn rescue,PTHR1 agonist,LDHA inh,TDP-43 yeast inh,FUS suppressor,Abeta yeast res
Cc1nc(-c2ccc(F)cc2)sc1CCNC(=O)c1ccccc1C(F)(F)F,.,-11.3%,-0.8,12.6µM*,i,i
CC(C)CCn1c(/C=C/c2ccccc2)nc2ccccc21,.,i,-1.7,14.1µM*,i,i
CC(Oc1ccc(Br)cc1)c1nc2c3ccccc3nc(=S)n2[nH]1 (stereo not given),16.9%,i,2.9,-8.8%,35.5µM*,?
S=C(Nc1ccc(Br)cc1)N(Cc1ccccc1)Cc1ccccc1,.,.,6.6,.,.,.
O=C(/C=C/c1ccc2c(c1)OCCO2)c1ccccc1,-2.7%,-44.4%,-1.3,15.8µM*,i,i
COc1cccc(N/C(SC)=C(/C#N)C(=O)NCc2cccs2)c1,-5.1%,i,-6.4,14.1µM*,i,i
O=C(Cn1cc(C(F)(F)F)cc(Cl)c1=O)Nc1cc(Cl)ccc1F,.,.,1.2,.,.,.
Cc1cccc(COc2ccccc2C(=O)N(C)CC(=O)Nc2cccc(F)c2)c1,0.3%[1.84 µM],-24.8%,-0.2,25.1µM*,i,i
Cc1cc(-c2csc(N)n2)c(C)n1Cc1ccco1,-7.1%,i,1.6,-11.4%,28.2µM*,i
Cn1ccc2c(-c3ccc(C(=O)O)cc3)cc3c(c21)C1CCC3O1 (stereo not given),3.4%,-20.2%,-7.3,22.4µM*,i,i
Cc1ccccc1-c1cc2c(c3c1ccn3C)C1CCC2O1 (stereo not given),-2.4%,-35.3%,-1.7,11.2µM*,i,?
CCOc1ccc(CNC(=O)c2ccc3c(Cl)c4c(nc3c2)CCCC4)cc1,.,-23.0%,-10.5,11.2µM*,i,i
COc1ccc(Nc2nnc(SCC(=O)/C=C3/N(C)c4ccccc4C3(C)C)s2)cc1,14.1%,-34.7%,0.1,11.2µM*,.,i
O=C(Nc1cccc(NC(=O)c2ccccc2Cl)c1)c1ccco1,-11.1%,i,-0.7,17.8µM*,i,i
O=Cc1c(Sc2ccccc2)nc2ccccn2c1=O,18.0%,-25.5%,-3.4,12.6µM*,i,i
c1cncc(-c2nnc(SCc3cccc4ccccc34)o2)c1,10.0%,-43.1%,1.9,15.8µM*,i,i
Cc1ccc(Cl)cc1NC(=O)NC1(c2ccccc2)CCC1,.,.,6.8,.,.,.
CCC(C)C(NC(=O)OC(C)(C)C)C(=O)NC(Cc1ccccc1)C(N)=O (stereo not given),.,.,-1.8,.,.,.
CC(C)(C)OC(=O)NCCCC[C@H](NC(=O)c1nc[nH]c1C(=O)NC1CCN(C(=O)OC(C)(C)C)CC1)C(=O)OC(C)(C)C,-9.5%,-29.4%,-6.4,15.2%,14.1µM*,i
Cc1nc2ccccc2n1CC(O)Cn1c2ccccc2c2ccccc21 (stereo not given),-18.1%,15.8µM*,-1.1,-11.0%,?,i
Cc1ccc(Nc2nnc(SCC(=O)Nc3ccccc3[N+](=O)[O-])s2)cc1,-1.4%,-90.7%,-3.2,-29.6%,i,i
COc1ccc(N2C(=O)CCC2(C)C(=O)NC2CCCC2)c(OC)c1 (stereo not given),.,.,5.8,.,.,.
